High-throughput results from PubChem.
D1 agonist – activates the human D1 dopamine receptor; HEK293 T-REx D1 cells, calcium flux, agonist mode; activation, % at 2 µM; 1% of 360,000 active; AID 504660; also: 0% is about no effect
Target sequence (P21728 whole entry, looked up): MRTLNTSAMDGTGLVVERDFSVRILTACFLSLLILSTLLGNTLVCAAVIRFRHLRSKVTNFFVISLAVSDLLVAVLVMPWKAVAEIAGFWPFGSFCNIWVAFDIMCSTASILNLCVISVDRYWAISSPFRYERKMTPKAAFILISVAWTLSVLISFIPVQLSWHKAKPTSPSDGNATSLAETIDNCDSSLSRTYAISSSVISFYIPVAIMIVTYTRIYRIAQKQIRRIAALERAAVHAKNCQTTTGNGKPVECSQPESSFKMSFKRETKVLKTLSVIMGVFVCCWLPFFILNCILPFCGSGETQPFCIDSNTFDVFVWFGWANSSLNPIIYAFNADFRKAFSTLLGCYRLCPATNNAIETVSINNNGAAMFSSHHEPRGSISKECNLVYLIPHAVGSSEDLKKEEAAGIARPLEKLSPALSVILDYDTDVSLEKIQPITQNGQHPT
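Tetracycline-induced HEK293 TREx D1 cells, force-coupled to calcium signalling, were dye-loaded with a no-wash calcium kit. Compound was pin-added after a 10 s baseline. Fluorescence was read kinetically at 1 cycle/s for 180 s, with calcium rises flagged as agonism.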
TRHR PAM – TRH receptor (human) allosteric enhancement; P34981; TRHR cells, fluo-8 calcium fluorescence, EC20 TRH enhancement; enhancement, % at 2 µM; 0.66% of 360,000 active; in the data active = enhancement above about 30%; also: 0% is about no effect
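Enhancer read-out: after compound pinning and an initial kinetic agonist-mode read, an EC20 of TRH (10 nM final) was injected and fluo-8 calcium signal (Ex 480/Em 530) followed at 1 s/cycle for 100 cycles in TRHR-expressing cells.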
D1 antag – antagonists of human D1 dopamine receptor | P21728 | HEK293 TREx D1 cells, calcium flux, dopamine EC80; stronger effect = lower value | AID 504652 | activity change, negative = inhibition, % at 10 µM | 3.2% of 360,000 active; in the data active = activity change below about -30%; also: % is scaled to controls: 0 for no effect and ±100 for the full control effect
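After overnight tetracycline induction at 30 C, force-coupled D1 HEK293 cells took up a no-wash calcium dye at room temperature. Compounds were added and monitored 180 s, and the response to EC80 dopamine was then recorded.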
TRHR ag – agonists of human TRH receptor. P34981. 0.18% of 360,000 active. activation, % at 2 µM. TRHR cells, calcium flux fluo-8, FDSS agonist mode; also: 0% is about no effect
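Steps: seed TRHR cells overnight; add fluo-8 no-wash Ca dye, RT 30 min–1.5 h; record 10 s baseline; pin-transfer compounds; monitor fluorescence 1 cycle/s for the agonist window. Calcium increases flag candidate agonists.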
D1 potentiator – enhances dopamine response at the human D1 receptor. P21728. HEK293 TREx D1 cells, calcium flux, dopamine EC20 potentiation. potentiation, % at 10 µM. 0.036% of 360,000 active; in the data active = potentiation above about 30%; also: 0% is about no effect
The depositor's hits bear a star; . = no result shown; ! = not active in a repeat. Most compounds without a hit are left out; they make up all but 4.6% or so of the library. Rule as the data show it, unless noted: active = activation above about 30%; inactive = the rest.

SMILES	D1 agonist	TRHR PAM	D1 antag	TRHR ag	D1 potentiator
CCC(=O)Nc1ccc(Br)c(Cl)c1	2	3	-8	0	0
FC(F)C(F)(F)c1cc(-c2ccc(Cl)cc2)n[nH]1	86*	5	-46*	-1	1
N=c1c2c(-c3ccccc3)c(-c3ccccc3)n(Cc3ccco3)c2ncn1CCCn1ccnc1	14	5	16	1	-2
COc1ccc(NC(=O)Nc2cccc(C)n2)c(OC)c1	1	33*!	-16	-1	-4
COCCCNC(=O)c1sc2nc(C)c(C(=O)Nc3ccc(C)cc3C)c(-c3ccccc3Cl)c2c1N	1	-1	-32*	0	-1
COc1cc(Nc2nc(SCc3cccc(Cl)c3)nc3ccccc23)cc(OC)c1	6	5	14	0	-1
O=C(Nc1cccc(F)c1)c1ccc2snnc2c1	16	5	-31*	0	-2
Cc1cc2ccc3ccccc3c2cc1CN(C)C	15	11	-43*	3	-5
CCCn1c(-c2cccc(Br)c2)nc2ccccc21	1	3	-35*	-3	-3
CCc1ccc2oc(-c3cccc(NC(=O)c4ccc(-c5cccc([N+](=O)[O-])c5)o4)c3)nc2c1	1	-7	0	0	-4
Cc1oc2ccc(O)c(CN(C)Cc3ccccc3)c2c1C(=O)Nc1cccc(Cl)c1C	2	-1	-16	0	-2
CC(C)(C)NC(=O)CN(Cc1ccc2c(c1)OCO2)C(=O)CNS(=O)(=O)c1ccccc1	1	22	1	0	-4
COc1ccc(CCNC(=O)Cc2ccsc2)cc1	2	-11	15	0	1
CN(CC(=O)NC(=O)NCc1ccccc1)Cc1ccc(Cl)cc1	1	9	2	0	-4
O=C(Nc1ccc(NC(=O)c2ccccc2Br)cc1)c1ccccc1	4	-2	-16	1	-3
CCOC(=O)c1c(NC(=O)CSc2cn(CCNC(=O)c3ccc(OC)c(OC)c3)c3ccccc23)sc2c1CCCC2	2	3	-5	1	-3
Cc1cc(Br)ccc1NCc1ccccn1	0	6	-56*	0	6
CN(C)S(=O)(=O)c1ccc(S(=O)(=O)NCc2cccs2)cc1	3	-1	17	1	-7
CCCN(CCC)C(=O)Cn1c(=O)n(-c2ccc(CC)cc2)c(=O)c2ccc(C(=O)NCCc3ccccc3)cc21	5	-2	8	-1	1
Cc1nn(C)c(C(=O)NCc2ccc(Cl)cc2)c1Cl	12	-25	-63*	0	-10
CCOC(=O)C1=C(C)n2c(s/c(=C/c3cccc([N+](=O)[O-])c3)c2=O)=NC1c1ccc(O)c(OC)c1 (stereo not drawn)	9	3	-90*	3	2
CCOC(=O)c1cccc(NS(=O)(=O)c2cc3[nH]c(=O)c(=O)[nH]c3cc2C)c1	-1	46*	2	0	3
CCc1nn2c(=O)cc(COC(=O)c3ccccc3NC(=O)C3CCCCC3)nc2s1	-1	1	5	-1	1
COc1cc2c(cc1OC)C1=C(C#N)CC/C(=N\S(=O)(=O)c3cccc(Cl)c3)N1CC2	3	-1	-74*	1	-10
O=C(NCCCN1CCN(c2ccccc2F)CC1)c1sc2ncccc2c1-n1cccc1	-1	1	-38*	-1	-5
SMILES	D1 agonist	TRHR PAM	D1 antag	TRHR ag	D1 potentiator
c1cncc(-c2nnc(SCc3nc4ccccc4[nH]3)o2)c1	2	2	-4	0	-6
COc1ccc(N2C(=O)C3C4C=CC(CC4)C3C2=O)c([N+](=O)[O-])c1 (stereo not drawn)	3	39*	24	0	1
O=C(c1ccco1)N1CCN(S(=O)(=O)c2ccc([N+](=O)[O-])cc2)CC1	3	2	-34*	1	0
CCOc1ccc(CCNC(=O)CSCc2nc(-c3cccc(C)c3)oc2C)cc1OCC	4	0	4	1	-4
O=C(Cc1ccccc1Cl)Nc1cccc(S(=O)(=O)N2CCCCCC2)c1	4	3	1	2	2
CCc1cc(=O)oc2cc(O[C@@H]3O[C@H](CO)[C@@H](O)[C@H](O)[C@H]3O)c(Cl)cc12	3	33*	26	1	-3
O=C(Cn1c(-c2cccs2)cc2ccccc21)N1CCN(c2ccc(F)cc2)CC1	0	-10	12	0	4
Cc1ccc(N2C(=O)CCSC23C(=O)N(Cc2ccccc2)c2ccccc23)cc1F (stereo not drawn)	3	11	14	-1	-4
Cc1ccc(-c2onc(C)c2C)cc1S(=O)(=O)NCc1cccs1	0	1	23	0	-3
CCCCOc1ccccc1C(=O)N(Cc1sccc1C)C1CCS(=O)(=O)C1 (stereo not drawn)	-1	-1	-13	-1	0
CC[C@H](C)/C=C(C)/C=C/C(=O)Cc1cc(O)c(C)c(O)c1C=O	14	-6	-16	3	-7
CCCCS(=O)(=O)c1oc(-c2ccc(F)cc2)nc1S(=O)(=O)c1ccccc1	7	5	-4	-1	-3
Nc1n[nH]c(N)c1N=Nc1ccccc1F	0	2	-35*	0	1
CCCCOc1ccc(/C(O)=C2/C(=O)C(=O)N(CCCOC)C2c2ccncc2)cc1C (stereo not drawn)	1	-2	-38*	0	-4
COc1ccc(C(=O)OCC(=O)Nc2sccc2C(N)=O)cc1[N+](=O)[O-]	2	1	-15	0	-3
O=C(CN1C(=O)C(c2ccc(F)cc2)=NC12CCCCCC2)Nc1ccccc1Cl	19	-1	46	-1	-1
Cc1cccc(N2CCN(S(=O)(=O)c3ccc4[nH]c(=O)ccc4c3)CC2)c1C	13	-1	-35*	0	-7
CC(C)COc1ccc(C(=O)Nc2nnc(S(=O)(=O)N(C)Cc3ccco3)s2)cc1	-1	2	2	1	0
Cc1cc(C)c(S(=O)(=O)NCCC2CCCN2C)c(C)c1 (stereo not drawn)	6	-5	-30*	0	-10
CCOC(=O)C(NC(C)=O)C(=O)Nc1ccc(C(C)C)cc1 (stereo not drawn)	2	39*	-11	0	-2
CS(=O)(=O)n1nc(-c2ccco2)nc1NCc1ccccc1Cl	0	-1	5	-1	1
CCc1c(C)c2ccc(OCC(=O)OC)cc2oc1=O	5	-2	6	0	-4
CC1=C(OC(=O)c2ccccc2)C(C)(C)C(c2ccccc2)OC1=O (stereo not drawn)	1	2	-38*	-1	-6
CC(C)(Oc1ccc(Cl)cc1)C(=O)NC1CCN(Cc2ccccc2)CC1	8	-2	-51*	0	-5
NNC(=O)c1cc(O)c(O)c(O)c1	-1	-5	-36*	0	-11
O=C(NNC(=O)c1cccs1)c1ccc(F)cc1	4	36*	-13	0	-2
